# Experimental data reported in the supplement of paper PMC4723716.
# The full ranking holds about 3,600 compounds; the median of “viability index relative to DMSO control” is about 0.81, and the lowest 2% start at about 0.13. This is one part of a sample in which the lowest values are shown more often than they occur.
# Test system: Plasmodium falciparum NF54 stage V gametocytes
# Experiment: viability index relative to DMSO control (fraction); higher = less gametocyte killing
# Conditions: 1.25 µM, incubation time: 72 h
# 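Further: Saponin-lysis sexual stage assay in serum-free medium: MitoTracker Red CMXRos staining plus saponin, high-content imaging, particle count per well divided by plate mean of DMSO wells.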
row,SMILES,viability index
1,COc1ccc(CC2NCC(O)C2OC(C)=O)cc1 (stereo not given),0
2,N#CC1=C(N)Oc2c(c(=O)oc3ccccc23)C1c1ccoc1 (stereo not given),1.08
3,Cc1c2ccccc2c(C)c2ccccc12,1.04
4,Cc1ccc(-n2c(C)c(C(=O)c3ccccc3)c3cc(O)ccc32)cc1,1.24
5,Oc1ccccc1C=Nc1ccccc1[Te]c1ccccc1N=Cc1ccccc1O,0.0513
6,CN1CCN(c2ccc(NC(=O)Oc3ccccc3)cc2)CC1,0.798
7,O=C(Cn1c2ccccc2c(=O)c2ccccc21)Nc1ccc(Cl)cc1C(=O)c1ccccc1,0.781
8,CC(C)N1CC=C(c2c[nH]c3ccccc23)CC1,0.887
9,O=c1cccc2n1CC1CC2CN(Cc2cccc(O)c2)C1 (stereo not given),0.898
10,C=CC1CN2CCC1CC2C(OC(=O)c1ccco1)c1ccnc2ccccc12 (stereo not given),0.46
11,C=CC1CN2CCC1C(C(O)c1ccnc3ccc(OC)cc13)C2 (stereo not given),0.411
12,NC(=O)CN1CC(O)CC1=O (stereo not given),0.0308
13,COc1ccc(-c2ccc(C=C3C(=O)NC(=S)NC3=O)o2)cc1Cl,0.866
14,OC1(c2ccc(Cl)c(C(F)(F)F)c2)CCN(CCOC2c3ccccc3CSc3ccc(Cl)cc32)CC1 (stereo not given),0.589
15,CC(C)NC(=O)c1cn(Cc2ccccc2)cc(C(=O)NCCc2nc3ccccc3[nH]2)c1=O,0.942
